Hits are enriched below; roughly 3.2% of the tested compounds scored in any of these assays.
Mtb FBA inh: inhibitors of M. tuberculosis fructose-bisphosphate aldolase; P9WQA3; purified M. tuberculosis FBA, fluorescence read-out; inhibition, % at 1 µM; actives 2.3% (n = 360,000);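 note: 0% = vehicle and 100% = reference inhibitor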
TcdB GH inh: TcdB glycohydrolase inhibition | actives 0.24% (n = 350,000) | TcdB glycohydrolase enzymatic assay, plate reader | P18177 | inhibition, % at 9.99 µM | AID 652162; in the data active = inhibition above about 10%
PrPC surface inh: inhibitors of human cell surface prion protein PrPC; inhibition, % at 13.8 µM; actives 0.43% (n = 370,000); TR-FRET read-out; AID 720596; in the data active = inhibition above about 24%; note: 0% = median of the test wells and 100% = reference compound wells
GDH-TPI counter-1: counter-screen for M. tuberculosis FBA inhibitors: GDH-TPI coupled enzymes; inhibition, % at 4.8 µM; GDH-TPI coupled enzyme counterscreen, NADH absorbance; AID 588335; actives 1.2% (n = 360,000); in the data active = inhibition above about 30%;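 note: 0% = DMSO wells and 100% = wells lacking the enzyme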
Yp Topo-I inh: blocks Yersinia pestis topoisomerase I activity. Y. pestis Topo-I cleavage product accumulation, plate reader. actives 0.064% (n = 360,000). activity, % at 10 µM; in the data active = activity above about 50%, passing the limit was not always enough
Mtb FBA inh conf: Mtb FBA inhibition, confirmed | shares compounds with Mtb FBA inh | AID 651616 | inhibition, % at 1 µM | purified M. tuberculosis FBA, fluorescence read-out | actives 78% (n = 5,600);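 note: 0% = vehicle wells and 100% = reference inhibitor wells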
GDH-TPI counter-2: GDH-TPI inhibition counter-screen for FBA inhibitors; shares compounds with Mtb FBA inh; GDH-TPI coupled enzyme counterscreen, fluorescence; inhibition, % at 1 µM; actives 81% (n = 5,600); in the data active = inhibition above about 10%
GDH-TPI dose: inhibits GDH-TPI coupling enzymes in dose response. actives 79% (n = 170). GDH-TPI coupled enzyme assay, fluorescence, artifact counterscreen. IC50, µM. AID 652145. shares compounds with Mtb FBA inh; call rule not given here
Numbers without * were called inactive; . = no result given; + = active, no number. Cut-off read from the data, not from the text of the source, unless noted: active = inhibition above about 27%; inactive = the rest.

SMILES	Mtb FBA inh	TcdB GH inh	PrPC surface inh	GDH-TPI counter-1	Yp Topo-I inh	Mtb FBA inh conf	GDH-TPI counter-2	others
Cc1ccc(NCc2cccnc2)c(Br)c1	0	2	-1	7	7	.	.
CCOC(=O)CNc1c(-c2ccc(O)cc2)nc2ccccn12	40*	.	-8	14	3	3	-1
CCCOc1c(Br)cc(C2C3=C(CCCC3=O)N(CC)C3=C2C(=O)CCC3)cc1OC	31*	6	2	5	29	30*	35*
COc1ccc(S(=O)(=O)Nc2ccc3c(c2)C(=O)N([C@H](C)CO)C[C@@H](C)[C@@H](CN(C)C(=O)Nc2ccc(C(F)(F)F)cc2)O3)cc1	.	-5	.	.	.	.	.
Cc1cc(C)n2nc(C(=O)N3CCCC(Nc4ccc(F)c(F)c4)C3)cc2n1 (configuration not stated)	3	3	5	-4	2	.	.
Cc1ccccc1OC(C)C(=O)NCc1cccnc1 (configuration not stated)	0	3	0	-3	-2	.	.
Cn1c(N2CCCCC2)nc2c1c(=O)n(Cc1cccc(Br)c1)c(=O)n2C	2	.	.	1	3	.	.
COc1ccccc1C(=O)Nc1ccc2c(c1)OC[C@H](C)NC[C@H](C)[C@H](OC)CN(C)C2=O	.	0	.	.	.	.	.
CCCN1C(=O)COc2ccc(C(=O)c3ccccc3C(=O)O)cc21	-1	0	6	1	15	.	.
O=c1[nH]c2ccccc2nc1-c1cccs1	104*	.	-17	15	5	143*	107*
COc1ccc2c3c([nH]c2c1)[C@@H](CO)N(C(=O)NC1CCCC1)CC31CN(C(=O)Nc2cccc(F)c2)C1	.	0	.	.	.	.	.
COc1ccc(C2OC34CCCCC3C(C#N)(C#N)C2(C#N)C(=N)O4)cc1 (configuration not stated)	39*	.	-9	-11	1	80*	67*
CC(=O)N1N=C(c2ccncc2)OC12CCCCC2	89*	.	1	0	-2	49*	40*
c1ccc(-c2nc(-c3nccc4ccccc34)oc2-c2ccccc2)cc1	62*	-1	-1	5	10	91*	52*
O=C(CSc1cccc2cccnc12)N1CCCC1	33*	.	-6	5	-6	140*	108*
CCc1nc(NCC2CCCO2)c(C#N)c2c1COC(C)(C)C2 (configuration not stated)	71*	.	1	9	2	140*	105*
C[C@H]1CN([C@@H](C)CO)C(=O)c2cc(C3=CCCCC3)cnc2O[C@H]1CN(C)C(=O)C1CCOCC1	.	1	.	.	.	.	.
CCN1CCSc2ccc(C(=O)NCc3ccccc3Br)cc21	59*	-1	15	15	23	1	-2
CC1(C)CC(N2CCCC2)=CC(=[N+]2CCCCCC2)C1	0	0	11	30	0	.	.
COc1ccc(-c2nc3ccc(C)cn3c2Cc2cccc(F)c2)cc1OC	59*	2	-9	.	.	66*	65*
O=C(CSc1nc2ccccc2c(=O)[nH]1)Nc1ccc(N2CCOCC2)cc1	3	1	-4	-8	-10	.	.
Cc1cc(NC(=O)c2sc(Nc3ccc(F)c(Cl)c3)nc2N)no1	-6	1	-5	13	-22	.	.
COc1cccc(-n2nc3c(=S)[nH]nc(C)c3c2C)c1	-2	.	17	7	-3	.	.
COc1ccc(CNC(=O)c2ccc3nccnc3c2)cc1	3	.	-10	8	-7	.	.
Cc1cc(C(=O)Nc2cccc3c2O[C@H](CN(C)S(=O)(=O)c2c(C)noc2C)[C@H](C)CN([C@H](C)CO)C3=O)n(C)n1	.	0	.	.	.	.	.
SMILES	Mtb FBA inh	TcdB GH inh	PrPC surface inh	GDH-TPI counter-1	Yp Topo-I inh	Mtb FBA inh conf	GDH-TPI counter-2	others
CCN(CC)S(=O)(=O)c1ccc(-c2cn3cc(Cl)ccc3n2)cc1	31*	1	8	13	2	.	+
CCOC(=O)NN1C(=O)c2ccccc2NC1c1ccc(OC)c(OC)c1 (configuration not stated)	43*	0	8	-9	5	5	-4
Cc1nc2ccc(NC(=O)c3cc(Cl)ccc3F)cc2c(=O)[nH]1	.	.	3	.	.	.	.
COc1ccc(-c2ccc([C@H]3[C@H](C#N)N(C(=O)c4cccnc4)[C@H]3CO)cc2)cc1	.	1	.	.	.	.	.
COc1ccc(N2CC(NS(=O)(=O)c3cccnc3)CC2=O)cc1OC (configuration not stated)	30*	2	2	1	-1	106*	77*
O=C(O)C1CC=C(Cl)CC1C(=O)NC1CCCCC1 (configuration not stated)	28*	.	.	4	6	160*	108*
C[C@H](CO)N1C[C@H](C)[C@@H](CN(C)CC2CCCCC2)Oc2ccc(NS(=O)(=O)c3ccc(F)cc3)cc2CC1=O	.	-1	.	.	.	.	.
CCN(CC)CCCNc1nc(C)cc(COC)c1C#N	76*	0	-4	6	2	114*	103*
CNC(=O)c1[nH]cnc1C(=O)Nc1cccc(OC)c1	71*	.	-8	8	-6	+	199*
C[C@@H]1CN([C@@H](C)CO)C(=O)Cc2cc(NC(=O)NC3CCCCC3)ccc2O[C@H]1CN(C)Cc1ccccc1	.	0	.	.	.	.	.
CC1=C(C#N)C(C)C2=C(CC(C)(C)CC2=O)N1 (configuration not stated)	57*	.	-6	3	5	71*	65*
C[C@H](CO)N1C[C@H](C)[C@H](CN(C)S(=O)(=O)c2ccc(Cl)cc2)Oc2ccc(NS(=O)(=O)c3ccc(Cl)cc3)cc2CC1=O	.	-5	.	.	.	.	.
COc1ccc(COc2cc(-c3cccc(OC)c3)nc3ccc(NC(=O)C(C)C)cc23)cc1	43*	1	2	4	6	87*	71*
CCCN(CCC)CCCNC(=O)c1cn(CCOC)c(=O)c2c1c1ccccc1n2C	32*	.	-2	20	2	118*	90*
Cc1noc(C)c1S(=O)(=O)N(C)C[C@@H]1OCCCC[C@H](C)Oc2ccc(NC(=O)NC3CCCCC3)cc2C(=O)N([C@H](C)CO)C[C@H]1C	.	1	.	.	.	.	.
